The record followed here is PubChem BioAssay (Tox21).

Each structure is given as a SMILES string. Several values for one entry are separate records, joined by “and”; a condition that tells them apart may be missing. Equal values may be shown once. Records with an inconclusive call do not appear. Values without a mark were called inactive. Activity calls are given as the source filed them. Calls follow the shape of the dose curve; as a rule, active = well fitted curve in the direction sought with a large enough effect in the repeat runs; inconclusive = weak or mixed curves; inactive = no such curve, though single readings can be large; an effect the other way counts as inactive or inconclusive.

Assay [1] is described as follows: qHTS RealTime-Glo MT Cell Viability Assay in HEK293 cells - 16 hour (AID 1224872). Also: nearly all actives have a fitted effect of over 50% in size. Also: potency is read from the fitted curve at half-maximal effect. As to activity change, negative = cytotoxicity: top concentration of the series differs between compounds. The method in brief:
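HEK293 cells seeded with NanoLuc/prosubstrate reagent, rested 5 h at 37 C, then dosed and kept at 37 C up to 40 h. Nonlytic real-time luminescence from viable cells read at 0, 8, 16, 24, 32 and 40 h.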
For orientation: In qHTS, concentration-response curves come from the screen itself.

A short description of assay [2]: qHTS RealTime-Glo MT Cell Viability Assay in HepG2 cells - 8 hour (AID 1224873). Also: nearly all actives have a fitted effect of over 55% in size. Also: potency is read from the fitted curve at half-maximal effect. In short, it runs like this:
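Real-time viability: cells seeded at 600 per well together with NanoLuc and cell-permeant prosubstrate, compounds added after 5 h incubation. Luminescence tracked at 0, 8, 16, 24, 32 and 40 h of exposure.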

Assay [3] in a line: qHTS RealTime-Glo MT Cell Viability Assay in HEK293 cells - 40 hour (AID 1224874). Also: nearly all actives have a fitted effect of over 50% in size. Also: potency is read from the fitted curve at half-maximal effect. The following applies: RealTime-Glo luminescence; max response: stronger effect = lower value. The method in brief:
(§1)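 Measured as luminescence from the same continuously cultured HEK293 wells at successive time points (0, 8, 16, 24, 32, 40 h) after compound addition. Reagent present from seeding; dosing at 5 h; incubation 37 C.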

Assay [4] in a line: A CellTox Green Cytotoxicity Assay to monitor cytotoxicity in HEK293 cells - 24 hour (AID 1224875). Also: nearly all actives have a fitted effect of over 45% in size. Also: potency is read from the fitted curve at half-maximal effect. As to activity change: series mostly up to about 77 µM. The method in brief:
(§2)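 Homogeneous no-lysis format: HEK293 cell suspension mixed with CellTox Green reagent, seeded, incubated 5 h at 37 C/5% CO2, then dosed by pintool with compound in DMSO.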

Assay [5] can be described thus: A CellTox Green Cytotoxicity Assay to monitor cytotoxicity in HepG2 cells - 16 hour (AID 1224876). Also: nearly all actives have a fitted effect of over 45% in size. Also: potency is read from the fitted curve at half-maximal effect. The method in brief: (§3)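 Fluorescent DNA-binding dye, 600 HepG2 cells/well, 5 h preincubation then compound in DMSO; same plates read at 0–40 h, 37 C.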
A short description of assay [6]: qHTS RealTime-Glo MT Cell Viability Assay in HepG2 cells - 32 hour (AID 1224877). Also: nearly all actives have a fitted effect of over 55% in size. Also: potency is read from the fitted curve at half-maximal effect. In short, it runs like this:
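HepG2 cells (600/well) were dispensed with RealTime-Glo reagents, incubated 5 h at 37 °C, then treated with compounds in DMSO for up to 40 h. Nonlytic NanoLuc luminescence reflecting viable cells was read at each stated time point.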

The nature of assay [7]: A CellTox Green Cytotoxicity Assay to monitor cytotoxicity in HepG2 cells - 24 hour (AID 1224878). Also: nearly all actives have a fitted effect of over 45% in size. Also: potency is read from the fitted curve at half-maximal effect. In short, it runs like this:
as §3

A short description of assay [8]: A CellTox Green Cytotoxicity Assay to monitor cytotoxicity in HepG2 cells - 40 hour (AID 1224879). Also: nearly all actives have a fitted effect of over 40% in size. Also: potency is read from the fitted curve at half-maximal effect. The method in brief: as §3
Assay [9] is described as follows: qHTS RealTime-Glo MT Cell Viability Assay in HEK293 cells - 0 hour (AID 1224880). Also: top concentration of the series differs between compounds; nearly all actives have a fitted effect of over 45% in size. In short, it runs like this:
as §1

Assay [10] is described as follows: A CellTox Green Cytotoxicity Assay to monitor cytotoxicity in HEK293 cells - 32 hour (AID 1224881). Also: nearly all actives have a fitted effect of over 40% in size. Also: potency is read from the fitted curve at half-maximal effect. In short, it runs like this:
as §2
% is scaled to controls: 0 for no effect and ±100 for the full control effect.

Consider `S=c1nccc[nH]1`, for which the Potency entry in assay [1], in assay [2], in [4], in assay [5], in [6] and in assay [7] was “inactive” in each case. Further, the Potency result in assay [8] and in assay [9] was “inactive” each time. For the same compound, the max response in assay [3] is 13.6%.
As for `Cc1cc(-n2nc3ccc(Cl)cc3n2)c(O)c(C(C)(C)C)c1`, the Potency result in assay [1], in assay [2], in assay [4], in [5], in assay [6] and in [7] was “inactive” throughout. Besides, the Potency result in [8], in [9] and in assay [10] was “inactive” in each case. For the same compound, in assay [3], the max response was -5.47%.
`CCC(CC)C(C)CCOC(C)=O` (stereo unspecified): the Potency entry in assay [1], in assay [2], in assay [4], in [5], in assay [6] and in assay [7] was “inactive” throughout. For the same compound, the Potency entry in [8], in assay [9] and in [10] was “inactive” each time. Moreover, the max response in assay [3] was 20.3%.
`CC(CO)Oc1ccccc1` (stereo unspecified): the Potency result in assay [1], in assay [2], in assay [4], in assay [5], in [6] and in [7] was “inactive” in each case. For the same compound, the Potency result in assay [8], in assay [9] and in [10] was “inactive” throughout. Further, in assay [3], the max response was -11%.
On to `CCCNCCC`, for which the Potency result in assay [1], in [2], in assay [4], in assay [6], in [7] and in assay [8] was “inactive” each time. The Potency result in assay [9] and in assay [10] was “inactive” in each case. For the same compound, the max response in assay [3] is -5.51%.
In the case of `CC(CCc1ccccc1)NCC(O)c1ccc(O)c(C(N)=O)c1` (stereo unspecified), the Potency entry in assay [1], in assay [2], in assay [4], in assay [6], in assay [7] and in [8] was “inactive” throughout. The Potency result in assay [9] and in [10] was “inactive” in each case. Also, the max response in assay [3] was 0.74%.
Take `O=C(O)O`: the activity change, negative = cytotoxicity in [1] is 1.92% [at 6.97 µM]; in assay [9] it was 3.17% [at 6.97 µM]. Further, in assay [2], the viability change, negative = cytotoxic is -4.4% [at 6.97 µM]. Also, the max response in assay [3] is -2.54%. Moreover, the activity change in assay [4] was 5.15% [at 6.97 µM, stronger effect = higher value]. The cytotoxicity increase in assay [5] is -0.218% [at 6.97 µM]; in assay [8] it was -9.85% [at 6.97 µM]; in [10], -1.24% [at 6.97 µM]. Moreover, the activity change, negative = cytotoxic in assay [6] was 7.61% [at 6.97 µM]. In addition, the cytotoxicity in assay [7] was -2.66% [at 6.97 µM].
For the compound `C=C(CC)C(=O)c1ccc(OCC(=O)O)c(Cl)c1Cl`, the Potency result in [1], in assay [2], in assay [4], in [5], in assay [6] and in assay [7] was “inactive” each time. Moreover, the Potency result in assay [8], in [9] and in [10] was “inactive” each time. Further, the max response in assay [3] was -6.17% and 15.5%.
Take `CCCCC(CC)COC(=O)CCCCC(=O)OCc1ccccc1` (stereo unspecified): the Potency entry in assay [1], in assay [2], in assay [4], in [5], in assay [6] and in assay [7] was “inactive” throughout. For the same compound, the Potency entry in [8], in [9] and in [10] was “inactive” throughout. In addition, the max response in assay [3] was -2.79%.
With `C#CC1(O)CC[C@H]2[C@@H]3CCC4=CCCC[C@@H]4[C@H]3CC[C@@]21C` (stereo partly specified), the Potency in assay [1] was 19.5 µM (active) and 21.3 µM (active); in assay [2], 21.3 µM (active); in [3], 19.5 µM (active) and 19 µM (active); in [4] it was 21.9 µM (active) and 21.3 µM (active); in assay [5], 34.7 µM (active) and 19 µM (active); in assay [6] it was 23.9 µM (active). Further, the Potency was 34.7 µM (active) and 19 µM (active) in [7]; 38.9 µM (active) and 21.3 µM (active) in assay [8]; 24.5 µM (active) and 21.3 µM (active) in assay [10]. Besides, the Potency result in assay [9] is “inactive”.
Take `CCCCOC(=O)CO`: the Potency entry in assay [1], in [2], in assay [4], in assay [6], in assay [7] and in assay [8] was “inactive” in each case. In assay [9], the Potency entry was “inactive”. Further, the max response in assay [3] was -0.491%.
Turning to `CN1CCN2c3ccccc3Cc3ccccc3C2C1` (stereo unspecified), the Potency result in assay [1], in assay [2], in assay [4], in assay [5], in [6] and in [10] was “inactive” in each case. Besides, in assay [3], the max response is -5.98%.
Take `C=Cc1ccccc1C=C`: the Potency result in assay [1], in [2], in [4], in assay [5], in assay [6] and in [7] was “inactive” throughout. For the same compound, the Potency result in assay [9] and in assay [10] was “inactive” in each case. In addition, in assay [3], the max response is 16.3%.
`C[C@H]1NCc2cc(-c3ccc4c(=O)c(C(=O)O)cn(C5CC5)c4c3OC(F)F)ccc21`: the activity change, negative = cytotoxicity was -1.72% [at 15.8 µM] in [1] and -10.2% [at 15.8 µM] in [9]. In assay [2], the viability change, negative = cytotoxic was -17% [at 15.8 µM]. In addition, in [3], the max response was -6.6%. The activity change in [4] is -2.55% [at 15.8 µM, stronger effect = higher value]. Moreover, the cytotoxicity increase in assay [5] is 1.43% [at 15.8 µM]; in assay [8] it was 1.86% [at 15.8 µM]; in assay [10] it was -2.38% [at 15.8 µM]. The activity change, negative = cytotoxic in assay [6] is -0.83% [at 15.8 µM]. Moreover, the cytotoxicity in assay [7] is 1.74% [at 15.8 µM].
As to `O=C(O)Cc1ccc2c(c1)C(=O)c1ccccc1CO2`, the Potency entry in [1], in [2], in assay [4], in assay [5], in [6] and in assay [7] was “inactive” throughout. Also, the Potency entry in [8], in assay [9] and in assay [10] was “inactive” each time. For the same compound, in [3], the max response was 1.5%.
On to `Cc1ccc(N/N=c2\c(=O)cc/c(=N\Nc3ccc(S(=O)(=O)O)cc3)c2=O)c(C)c1`, for which the Potency result in [1], in assay [2], in assay [4], in [6], in assay [7] and in assay [8] was “inactive” in each case. The Potency entry in [9] and in assay [10] was “inactive” in each case. In addition, in [3], the max response is 1.45%.
In the case of `COc1ccc(-c2coc3cc(O)ccc3c2=O)cc1`, the Potency result in assay [1], in [2], in assay [4], in assay [6], in assay [7] and in [8] was “inactive” in each case. Besides, in [9], the Potency entry is “inactive”. Moreover, the max response in [3] is -10.2%.
For `CCC(CC)(CC(=O)Nc1cccc(/C=C/c2nc(C3CCC3)cs2)c1)C(=O)O`, the Potency entry in [1], in [2], in assay [4], in assay [5], in [6] and in [7] was “inactive” each time. In addition, the Potency result in assay [8] and in assay [10] was “inactive” in each case. Moreover, in assay [3], the max response is -19.8%.
Consider `CCCCNS(=O)(=O)c1ccc(C)cc1`, for which the Potency result in assay [1], in assay [2], in assay [4], in assay [5], in assay [6] and in [9] was “inactive” in each case. Moreover, the Potency result in assay [10] was “inactive”. Besides, the max response in [3] was -16.6%. Moreover, the Potency in [7] is 6.16 µM (active).
